# Sampled rows, rich in hits. Any-hit rate of the full collection: about 11%.
# HP1b binding inh: HP1-beta chromodomain-methylated histone interaction inhibition. 390,000 tested, 0.56% active. AID 540317. AlphaScreen HP1-beta / biotin-H3K9me3 peptide binding. P83916. Potency, µM (top dose mostly 114 µM), for the others: at the top dose activity change, negative = inhibition, most hits filed as inhibitors; note: potency is the fitted concentration of half-maximal effect; nearly all actives have a fitted effect of over 70% in size
#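 AlphaScreen: HP1-beta (50 nM) preformed 30 min with biotin-H3(1-18)K9me3 peptide (50 nM) in PBS pH 7.4, 0.01% Tween-20. Compound added for 30 min at RT, then streptavidin donor/nickel chelate acceptor beads (10 ug/mL) for 30 min.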
# PI5P4K alpha inh: inhibitors of human PI5P4K alpha; PI5P4Kalpha enzyme, ADP-Glo luminescence, 60 min; hits give low values; 330,000 tested, 1.2% active; max response, %; P48426; active = max response of -50% or lower; inconclusive = between -30% and -50%; inactive = -30% or higher; note: value at the top dose of about 77 µM; % is set by controls: 0 for no effect and ±100 for the full control effect
# Target sequence (P48426 whole entry, looked up): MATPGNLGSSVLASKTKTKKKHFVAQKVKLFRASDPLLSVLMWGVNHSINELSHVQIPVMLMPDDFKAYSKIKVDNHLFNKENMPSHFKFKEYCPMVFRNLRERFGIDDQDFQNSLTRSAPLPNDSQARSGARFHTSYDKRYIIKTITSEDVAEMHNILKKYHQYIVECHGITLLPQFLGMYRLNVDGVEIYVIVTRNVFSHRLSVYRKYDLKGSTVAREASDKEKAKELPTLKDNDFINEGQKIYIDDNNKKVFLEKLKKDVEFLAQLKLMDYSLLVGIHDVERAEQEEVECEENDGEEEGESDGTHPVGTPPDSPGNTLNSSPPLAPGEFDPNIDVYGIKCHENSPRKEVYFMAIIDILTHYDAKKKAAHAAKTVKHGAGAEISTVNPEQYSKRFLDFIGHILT
#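 Human PI5P4Kalpha with substrate in 0.038 M HEPES pH 7.4, 0.28 mM EGTA, 0.1% CHAPS, 5% DMSO; reaction started with 5 microM ATP (final), 60 min at room temperature. ADP formed read by ADP-Glo luminescence.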
# BAZ2B inh: blocks human BAZ2B; AID 504333; AlphaScreen BAZ2B-H3K14Ac peptide displacement; 360,000 tested, 4.4% active; Potency, µM (doses to about 114 µM), inactives show at the highest dose activity change, negative = inhibition, most hits filed as inhibitors; note: potency is the fitted concentration of half-maximal effect; % is set by controls: 0 for no effect and ±100 for the full control effect; nearly all actives have a fitted effect of over 60% in size
#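 In this displacement format the biotinylated H3(5-23) peptide acetylated at Lys14 serves as ligand at 50 nM, with BAZ2B at 50 nM in PBS pH 7.4 containing 0.01% Tween-20. Donor and acceptor beads are 10 ug/mL final.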
# G9a inh: inhibitors of human histone lysine methyltransferase G9a | G9a H3K9 monomethylation, AlphaScreen, 2 h | Q96KQ7 | 350,000 tested, 8.8% active | Potency, µM (top dose mostly 102 µM), without a hit: at the highest dose activity, negative = inhibition, actives largely listed as inhibitors | AID 504332; note: potency is the fitted concentration of half-maximal effect; % is set by controls: 0 for no effect and ±100 for the full control effect; nearly all actives have a fitted effect of over 75% in size
#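 AlphaScreen detection with an anti-monomethyl H3K9 antibody quantified product after a 2 h room-temperature reaction containing 500 nM biotinylated H3K9 peptide, 20 µM SAM and 20 nM enzyme, which had been preincubated 15 min with compound.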
# JMJD2A Tudor inh: JMJD2A Tudor domain (human) inhibition; AID 504339; Potency, µM (top dose mostly 114 µM), for the others: at the top dose activity change, negative = inhibition, actives largely listed as inhibitors; 390,000 tested, 4.4% active; AlphaScreen JMJD2A-Tudor / H3K4me3 peptide binding; O75164; note: potency is the fitted concentration of half-maximal effect; % is set by controls: 0 for no effect and ±100 for the full control effect; nearly all actives have a fitted effect of over 50% in size
# L3MBTL1 block: blocks human L3MBTL1. AID 485360. Q9Y468. 230,000 tested, 0.66% active. AlphaScreen L3MBTL1–H3K9me1 peptide binding. Potency, µM (top dose mostly 57.1 µM), for the others: top-dose activity, negative = inhibition, most hits filed as inhibitors; note: potency is the fitted concentration of half-maximal effect; % is set by controls: 0 for no effect and ±100 for the full control effect; nearly all actives have a fitted effect of over 60% in size
#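 L3MBTL1 (50 nM) pre-complexed 30 min with biotinylated H3(1-15)K9me1 peptide (75 nM), then compounds added for 30 min at room temperature; AlphaScreen streptavidin donor/nickel chelate acceptor beads (10 ug/mL final) read after 30 min dark incubation.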
# * hit, by the source's call; u = inconclusive; x = not tested or not shown; ! = not active in a repeat; [ ] = remark or other dose. Unless noted, calls come from the whole dose curve; as a rule, active = well fitted inhibition curve with a large enough effect; inconclusive = small, poorly fitted or top-dose-only effect; inactive = no such curve, though single readings can be large or run the other way.
SMILES,HP1b binding inh,PI5P4K alpha inh,BAZ2B inh,G9a inh,JMJD2A Tudor inh,L3MBTL1 block
Cc1cccc2c(N=Nc3ccc(S(=O)(=O)Nc4cccc(Cl)c4)cc3[N+](=O)[O-])c(O)[nH]c12,17%,-71*,-34%,u,-27%,-18%
O=C(COC(=O)/C=C/c1ccco1)Nc1ccccc1,-2%,-18,u,56µM*,-23%,u
Cc1cc(N)ccc1-n1c(C)ccc1C,-23%,-22,-3%,14µM*,u,-6%
CCN(CC)c1ccc(NC(=S)NC(=O)Cc2ccccc2)cc1,u,4,11µM*,7.9µM*,25µM*,u
COc1ccc(NC(=O)c2cc(C3CC3)on2)c(OC)c1,60%,-1,7%,45µM*,1%,-9%
COCCCNCCOCCOc1c(OC)cccc1OC,36%,-4,6%,-47%,-8%,10%
COc1ccc([N+](=O)[O-])cc1-c1[nH]c(-c2ccc(C(=O)O)cc2)nc1-c1ccccc1,-5%,-6,u,u,u,-3%
COc1ccc(F)cc1S(=O)(=O)NCCc1csc2nc(-c3cccc(C)c3)nn12,40%,x,-6%,3%[59 µM],-13%,x
COc1cc(C)ccc1OCCOCCN(C)Cc1ccccc1,u,0,u,u,3.2µM*,2%
O=C1CSC(c2ccco2)N1 (stereo not drawn),27%,0,1%,79µM*,-4%,-4%
O=C(c1cccc(F)c1)N1CCC2(CC1)CCN(c1ccncc1)CC2,x,x,x,0%[12.7 µM],x,x
CCc1cnc2c(c1SCC(=O)NCc1ccccc1)c(=O)n(C)c(=O)n2C,35%,x,0%,-22%[59 µM],-5%,x
O=C(O)c1ccccc1-c1c2cc(I)c(=O)c(I)c-2oc2c(I)c(O)c(I)cc12,u,-99*,x,x,18µM*,x
COc1ccccc1N1CCN(c2nc3ccccc3nc2C(C#N)C(=O)OC(C)C)CC1 (stereo not drawn),-19%,1,u,14µM*,u,-14%
Cc1ccc(Cl)cc1N1CCN(CCNC(=O)Nc2ccccc2Cl)CC1,15%,x,-15%,-13%[59 µM],-32%,x
Cc1ccc(C(=O)Nc2cccc(OCc3cc(=O)n4c5c(sc4n3)CCCC5)c2)cc1,29%,x,2%,17%[59 µM],0%,x
COc1ccc(-c2n[nH]c(=S)n2Cc2ccccc2)cc1OC,u,-3,-34%,x,10µM*,-1%
O=C(CSCC(=O)OCn1nnc2ccccc2c1=O)Nc1ccc(Cl)cc1,25%,3,-22%,45µM*,1%,3%
N#CCCn1c(=O)c(-c2cccs2)nc2cnc(N3CCOCC3)nc21,x,x,x,6%[0.501 µM],x,x
COC(=O)c1ccc([C@H]2Nc3ccc(S(=O)(=O)Nc4ccc(C)cc4)cc3[C@H]3C=CC[C@H]32)cc1,-11%,x,u,3.5µM*,u,x
COc1cccc(Cn2c(CNC(=O)Cc3cccc(C)c3)nc3cccnc32)c1,11%[57 µM],x,-1%,2%[59 µM],-12%,x
COc1cc2c(cc1NC(=S)Nc1cccc3ccccc13)oc1ccccc12,u,-5,79µM*,u,u,x
O=C(c1ccccc1)c1c(O)cc(-c2ccccc2)oc1=O,u,5,56µM*,u,u,u
O=C(CSc1ccc2nnc(-c3cccc(F)c3)n2n1)NCC1CCCO1 (stereo not drawn),u,x,-4%,5µM*,32µM*,2%
COc1ccc(N2CCN(CCCNC(=O)Cn3c(=O)c4cccn4c4cccnc43)CC2)cc1,-12%,-1,32µM*,40µM*,50µM*,x
CC(C)c1ccc(OCC(O)CN2CCN(c3ccccc3)CC2)cc1 (stereo not drawn),-6%,13,56µM*,u,-36%,x
COC(=O)C1=C(CN2CCc3ccccc32)NC(=O)NC1c1cc(C)ccc1C (stereo not drawn),6%,3,50µM*,u,u,-7%

# Bioassay records deposited in PubChem by National Center for Advancing Translational Sciences (NCATS).
